Measurements as given in the supplement of paper PMC10981050.
“And” between values parts separate entries of the source, which are not always exact repeats. Equal entries are not always repeated. Structures can show the parent of a compound that is named as a salt.

What was measured:
Test in all cases: cell viability relative to vehicle control; higher = less cytotoxic
Settings in all cases: 10 µM
K562 = tested on: K562
How it was run: (§1)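 Mutant clones made by CRISPR editing and their isogenic wild-type counterparts, from four leukaemia lines, were exposed to a single 10 µM dose of each library compound for 48 h. The supernatant was then removed and CellTiter-Glo luminescence was read. Viability was reported as percent of the on-plate vehicle control.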

MARIMO = tested on: MARIMO
How it was run: as §1

MOLM14 = tested on: MOLM14
How it was run: as §1

OCI-AML2 = tested on: OCI-AML2
How it was run: as §1

| SMILES | cell viability (K562; SRSF2 genotype: SRSF2 P95H/wt) | cell viability (K562; SRSF2 genotype: SRSF2 wt/wt) [%] | cell viability (MARIMO; SRSF2 genotype: SRSF2 P95H/wt) [%] | cell viability (MARIMO; SRSF2 genotype: SRSF2 wt/wt) [%] | cell viability (MOLM14; SRSF2 genotype: SRSF2 P95H/wt) [%] | cell viability (MOLM14; SRSF2 genotype: SRSF2 wt/wt) [%] | cell viability (OCI-AML2; SRSF2 genotype: P95H/wt) [%] | cell viability (OCI-AML2; SRSF2 genotype: wt/wt) [%] |
| --- | --- | --- | --- | --- | --- | --- | --- | --- |
| O=C(/C=C/c1ccccc1)OCc1ccccc1 [Benzyl cinnamate] | 101% and 100% | 103 | 85.5 | 99.6 | 108 | 104 | 92.1 | 93.1 |
| C[C@@H]1O[C@@H](O[C@H]2[C@H](Oc3cc(O)c4c(c3)O[C@H](c3ccc(O)cc3)CC4=O)O[C@H](CO)[C@@H](O)[C@@H]2O)[C@H](O)[C@H](O)[C@H]1O [Naringin (Naringoside)] | 101% and 119% | 111 | 102 | 107 | 106 | 109 | 112 | 100 |
| COc1ccc2cc1Oc1ccc(cc1)C[C@H]1c3c(cc4c(c3Oc3cc5c(cc3OC)CCN(C)[C@@H]5C2)OCO4)CCN1C [Cepharanthine] | 5.44% and 5.78% | 3.74 | 57.9 | 50.3 | 25.4 | 26.7 | 0.56 | 8.53 |
| CCCCCCCCCCCCCCCC(=O)OCC [Ethyl palmitate] | 101% | 97.9 | 103 | 106 | 106 | 101 | 98 | 107 |
| Cc1cc(N2CCOCC2)cc2[nH]c(-c3c(NCC(O)c4cccc(Cl)c4)cc[nH]c3=O)nc12 (configuration not stated) | 46.4% and 36.7% | 52.1 | 33.2 | 31 | 5.77 | 9.63 | 7.45 | 18 |
| CCC(=O)N1CCN(c2ccc(-n3c(=O)ccc4cnc5ccc(-c6cnc7ccccc7c6)cc5c43)cc2C(F)(F)F)CC1 [Torin 1] | 46.8% and 45.3% | 46.4 | 64.6 | 61.4 | 39.8 | 36.2 | 41.5 | 39.9 |
| COC(=O)c1ccc2c(c1)nc(NC(=O)c1ccccc1)n2CCCc1ccccc1 | 77.8% and 75.4% | 79.5 | 70.1 | 91.6 | 87.9 | 93.7 | 64.5 | 68.7 |
| CC[C@@H]1C(=O)N(C)c2cnc(Nc3ccc(C(=O)NC4CCN(C)CC4)cc3OC)nc2N1C1CCCC1 | 1.43% and 2.65% | 1.81 | 6.52 | 5.37 | 0.17 | 0.13 | 0.53 | 2.92 |
| CC(C)(C)S(=O)(=O)c1ccc2nccc(Nc3n[nH]c4ccc(F)cc34)c2c1 | 91.4% and 95.8% | 98.8 | 92.8 | 99.5 | 88 | 95.6 | 88.9 | 86.2 |
| N[C@@H](Cc1c[nH]c2ccc(O)cc12)C(=O)O [5-hydroxytryptophan (5-HTP)] | 106% and 102% | 94.2 | 99.8 | 103 | 93.3 | 99.1 | 94.5 | 104 |
| Nc1nc(N)c2nc(-c3cccc(O)c3)cnc2n1 | 80.3% and 89.9% | 83.4 | 63.7 | 59.2 | 57.2 | 57.8 | 48.7 | 53.1 |
| CC(C)(C)OC(=O)N[C@H]1CCCCC/C=C\[C@@H]2C[C@@]2(C(=O)NS(=O)(=O)C2CC2)NC(=O)[C@@H]2C[C@@H](OC(=O)N3Cc4cccc(F)c4C3)CN2C1=O [Danoprevir (ITMN-191)] | 97.7% and 108% | 98.9 | 106 | 106 | 96.8 | 101 | 123 | 108 |
| CN(C)c1cccc(-c2c3c(=O)n(-c4ccccc4Cl)[nH]c3cc(=O)n2C)c1 | 100% and 98.2% | 101 | 109 | 126 | 104 | 99.7 | 101 | 114 |
| O=C(NC1CCN(CCCCC2(C(=O)NCC(F)(F)F)c3ccccc3-c3ccccc32)CC1)c1ccccc1-c1ccc(C(F)(F)F)cc1 [Lomitapide Mesylate] | 0.41% and 0.38% | 0.33 | 0.5 | 0.68 | 0.26 | 0.3 | 0.27 | 0.3 |
| OC(c1cc(C(F)(F)F)nc2c(C(F)(F)F)cccc12)C1CCCCN1 (configuration not stated) [Mefloquine HCl] | 0.97% and 1.02% | 0.97 | 0.56 | 0.87 | 0.48 | 0.44 | 0.35 | 1.68 |
| COc1ccc(-c2coc3cc(O)ccc3c2=O)cc1 [Formononetin (Formononetol)] | 93.6% and 91.7% | 86.4 | 82.4 | 91.4 | 99.9 | 99.6 | 86.7 | 80.2 |
| C[C@H](NCc1ccc(OCc2cccc(F)c2)cc1)C(N)=O [Safinamide] | 101% and 109% | 107 | 103 | 105 | 98.7 | 106 | 104 | 106 |
| CCS(=O)(=O)Nc1ccc2[nH]c(O)c(C(=Nc3ccc(CN4CCCCC4)cc3)c3ccccc3)c2c1 [Hesperadin] | 19.5% and 24% | 15.9 | 5.46 | 9.42 | 0.94 | 0.3 | 5.95 | 9.44 |
| COc1cc(C=CC(=O)CC(=O)C=Cc2ccc(O)cc2)ccc1O [Demethoxycurcumin] | 46.9% and 54.2% | 64.6 | 62.9 | 64.4 | 8.11 | 13.7 | 13.5 | 23.6 |
| CCO[C@@H]1OC(=O)C[C@@H]1NC(=O)[C@@H]1CCCN1C(=O)[C@@H](NC(=O)c1ccc(N)c(Cl)c1)C(C)(C)C [Belnacasan (VX-765)] | 99.5% and 102% | 94 | 95.2 | 104 | 97.7 | 98.1 | 103 | 104 |

| SMILES | cell viability (K562; SRSF2 genotype: SRSF2 P95H/wt) | cell viability (K562; SRSF2 genotype: SRSF2 wt/wt) [%] | cell viability (MARIMO; SRSF2 genotype: SRSF2 P95H/wt) [%] | cell viability (MARIMO; SRSF2 genotype: SRSF2 wt/wt) [%] | cell viability (MOLM14; SRSF2 genotype: SRSF2 P95H/wt) [%] | cell viability (MOLM14; SRSF2 genotype: SRSF2 wt/wt) [%] | cell viability (OCI-AML2; SRSF2 genotype: P95H/wt) [%] | cell viability (OCI-AML2; SRSF2 genotype: wt/wt) [%] |
| --- | --- | --- | --- | --- | --- | --- | --- | --- |
| NC1=N[C@@]2(c3cc(NC(=O)c4ccc(F)cn4)ccc3F)COC[C@H]2CS1 | 94.7% and 91.1% | 86.1 | 89.6 | 98.4 | 99.7 | 94.2 | 94.4 | 92.6 |
| CNC(=O)c1c(C)oc2cc(Oc3ncnc4cc(OC)c(OC)cc34)ccc12 [Fruquintinib] | 101% and 96.7% | 97.1 | 98.6 | 99.7 | 95.8 | 105 | 84.3 | 85.4 |
| O=C1C(c2[nH]c3ccccc3c2O)=Nc2ccccc21 [Indigo] | 105% and 106% | 94.6 | 100 | 108 | 93 | 99.8 | 90 | 106 |
| O=C(O)c1c[nH]c2cc(Cl)c(-c3ccc(C4(O)CCC4)cc3)cc12 | 91.2% and 101% | 95.2 | 92.8 | 115 | 106 | 102 | 86.5 | 96.9 |
| Cc1cccc(-c2[nH]ncc2-c2ccc3ncccc3n2)n1 | 97.9% and 108% | 107 | 107 | 114 | 94.6 | 105 | 78.9 | 83.5 |
| C[C@@H]1O[C@@H](OC[C@H]2O[C@@H](Oc3cc(O)c4c(=O)cc(-c5ccc(O)cc5)oc4c3)[C@H](O[C@@H]3O[C@@H](C)[C@H](O)[C@@H](O)[C@H]3O)[C@@H](O)[C@@H]2O)[C@H](O)[C@H](O)[C@H]1O [ligustroflavone] | 103% | 106 | 97.1 | 105 | 90.7 | 103 | 107 | 108 |
| COc1ccnc(C[S+]([O-])c2nc3cc(OC(F)F)ccc3[nH]2)c1OC (configuration not stated) [Pantoprazole sodium] | 98.7% and 96.7% | 95.9 | 97 | 101 | 96.5 | 97.3 | 95.7 | 104 |
| CCN(CC)CCN(Cc1ccc(-c2ccc(C(F)(F)F)cc2)cc1)C(=O)Cn1c(SCc2ccc(F)cc2)nc(=O)c2c1CCC2 | 0.31% and 0.26% | 0.26 | 0.34 | 0.46 | 0.23 | 0.24 | 0.22 | 0.29 |
| CO[C@@]12[C@H](COC(N)=O)C3=C(C(=O)C(C)=C(N)C3=O)N1C[C@@H]1N[C@@H]12 [Mitomycin C] | 17.1% and 28% | 21 | 5.24 | 2.95 | 0.73 | 0.37 | 0.41 | 0.98 |
| CC1(C)CC[C@]2(C(=O)O[C@@H]3O[C@H](CO[C@@H]4O[C@H](CO)[C@@H](O)[C@H](O)[C@H]4O)[C@@H](O)[C@H](O)[C@H]3O)CC[C@]3(C)C(=CC[C@@H]4[C@@]5(C)CC[C@H](O[C@@H]6OC[C@H](O)[C@H](O)[C@H]6O)[C@@](C)(CO)[C@@H]5CC[C@]43C)[C@@H]2C1 [Akebia saponin D] | 107% and 101% | 103 | 105 | 113 | 103 | 108 | 96.4 | 106 |
| C[C@@H]1C[C@H]2[C@@H]3CCC4=CC(=O)C=C[C@]4(C)[C@@]3(F)[C@@H](O)C[C@]2(C)[C@@]1(O)C(=O)CO [Dexamethasone] | 99.7% and 95.1% | 92.8 | 106 | 99.8 | 95.4 | 90.6 | 98.2 | 103 |
| O=S(=O)(c1ccccc1)N(CC(F)(F)F)c1ccc(C(O)(C(F)(F)F)C(F)(F)F)cc1 | 74.6% and 72.6% | 72.3 | 67.8 | 70.4 | 62.3 | 65.2 | 67.5 | 70.7 |
| C=C[C@@H]1C[C@]1(NC(=O)[C@@H]1C[C@@H](Oc2ncc(OC)c3ccc(Cl)cc23)CN1C(=O)[C@@H](NC(=O)OC(C)(C)C)C(C)(C)C)C(=O)NS(=O)(=O)C1CC1 [Asunaprevir] | 88.6% and 75.8% | 78.8 | 103 | 109 | 96.3 | 97.9 | 108 | 110 |
| C=CC(=O)Nc1cc(Nc2nccc(-c3cn(C)c4ccccc34)n2)c(OC)cc1N(C)CCN(C)C | 1.58% and 2.37% | 3.2 | 1.11 | 1.36 | 0.38 | 0.44 | 0.32 | 0.41 |
| C[C@@H]1O[C@@H](OC[C@H]2O[C@@H](Oc3c(-c4ccc(O)c(O)c4)oc4cc(O)cc(O)c4c3=O)[C@H](O)[C@@H](O)[C@@H]2O)[C@H](O)[C@H](O)[C@H]1O [Rutin (Rutoside)] | 106% and 105% | 109 | 108 | 106 | 105 | 103 | 105 | 115 |
| C[C@@]12C[C@@]3(O)O[C@@H](O1)[C@]1(COC(=O)c4ccccc4)[C@H]3C[C@@]12O[C@@H]1O[C@H](CO)[C@@H](O)[C@H](O)[C@H]1O [Paeoniflorin] | 100% and 109% | 102 | 101 | 101 | 107 | 111 | 112 | 97.3 |
| COc1ccc(CNc2nc(N3CCC[C@H]3CO)ncc2C(=O)NCc2ncccn2)cc1Cl [Avanafil] | 96.2% and 96.6% | 98.8 | 104 | 106 | 103 | 104 | 102 | 105 |
| Cn1cc(C[C@@H](N)C(=O)O)c2ccccc21 [Indoximod (NLG-8189)] | 95.8% and 103% | 95.7 | 98.4 | 103 | 103 | 98.9 | 102 | 104 |
| C=CC(=O)N1CCN(C(=O)CNc2cc(I)c(Cl)cc2O)CC1 [K-Ras(G12C) inhibitor 12] | 78.9% and 84.7% | 75.2 | 79.8 | 83.6 | 62.9 | 81.2 | 93.3 | 88.1 |
